Measured values published in PubChem BioAssay (Tox21).
Results filed as inconclusive are left out. Activity calls are given as the source filed them. Unless noted, the call rests on the fitted dose curve; in most records, active means well fitted curve in the direction sought with a large enough effect in the repeat runs; inconclusive means weak or mixed curves; inactive means no such curve, though single readings can be large; an effect the other way counts as inactive or inconclusive.

Columns and labels:
[1] = qHTS assay to identify small molecule agonists of the estrogen receptor alpha (ER-alpha) signaling pathway in the presence of an antagonist - cell viability counter screen (AID 1259386);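 further: cells exposed to compounds for 22 h at 37 °C before the viability read; nearly all actives have a fitted effect of over 30% in size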; further: potency means the concentration at half of the fitted maximal effect
Summary of the method: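 ICI-182,780 at 10.0nM final accompanies the compound titration (15 concentrations, 22hr, 37C) on VM7Luc4E2 cells. The CellTiter-Fluor fluorescence readout runs in the same wells as the luciferase assay.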

[2] = target: Progesterone receptor (Homo sapiens) (UniProt P06401); assay: qHTS assay to identify small molecule antagonists of the progesterone receptor (PR) signaling pathway (AID 1346795; active means well fitted inhibition curve with a large enough effect in the signal ratio in the repeat runs, not every such curve was filed as active; the % refers to the signal ratio; further: potency means the concentration at half of the fitted maximal effect)
Sequence of Progesterone receptor (Homo sapiens) (P06401 whole entry, looked up): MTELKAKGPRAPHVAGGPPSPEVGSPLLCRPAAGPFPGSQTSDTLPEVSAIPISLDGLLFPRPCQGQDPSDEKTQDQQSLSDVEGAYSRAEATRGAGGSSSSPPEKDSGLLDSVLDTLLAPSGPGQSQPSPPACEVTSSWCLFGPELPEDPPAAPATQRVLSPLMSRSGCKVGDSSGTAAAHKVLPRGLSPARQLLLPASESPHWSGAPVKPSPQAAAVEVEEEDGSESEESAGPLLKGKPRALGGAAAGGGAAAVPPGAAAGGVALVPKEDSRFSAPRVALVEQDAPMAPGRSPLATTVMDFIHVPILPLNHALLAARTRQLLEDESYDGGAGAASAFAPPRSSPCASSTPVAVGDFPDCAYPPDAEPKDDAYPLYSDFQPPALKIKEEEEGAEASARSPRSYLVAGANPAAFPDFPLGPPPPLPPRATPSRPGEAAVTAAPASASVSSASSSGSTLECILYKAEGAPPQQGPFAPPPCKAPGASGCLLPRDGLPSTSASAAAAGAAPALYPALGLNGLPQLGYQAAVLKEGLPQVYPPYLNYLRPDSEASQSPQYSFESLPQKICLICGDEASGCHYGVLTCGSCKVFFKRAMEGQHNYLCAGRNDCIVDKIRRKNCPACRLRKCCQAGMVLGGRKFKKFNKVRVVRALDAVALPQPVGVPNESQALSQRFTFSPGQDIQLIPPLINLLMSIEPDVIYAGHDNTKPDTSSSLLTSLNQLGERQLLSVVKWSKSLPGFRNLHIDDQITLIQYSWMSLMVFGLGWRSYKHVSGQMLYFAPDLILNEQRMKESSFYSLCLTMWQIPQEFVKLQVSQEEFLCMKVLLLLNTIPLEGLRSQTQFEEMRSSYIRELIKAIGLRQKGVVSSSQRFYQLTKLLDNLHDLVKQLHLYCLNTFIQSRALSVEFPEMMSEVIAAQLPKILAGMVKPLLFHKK
Summary of the method: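 After 6 hr plating at 37C in 2% stripped-serum medium, PR-UAS-bla HEK293T cells got compounds, then 1 nM R5020. Sixteen hours later, LiveBLAzer substrate was applied for 2 hr at room temperature and fluorescence was recorded.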

[3] = qHTS assay to identify small molecule antagonists of the progesterone receptor (PR) signaling pathway - cell viability counter screen (AID 1346798); further: series mostly up to about 92 µM; nearly all actives have a fitted effect of over 50% in size
Summary of the method: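 Viability was determined by ATP-based luminescence (CellTiter-Glo) in PR-UAS-bla HEK293T cells cultured in 2% charcoal-stripped serum and incubated 16 hr with compounds under R5020 stimulation.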

[4] = qHTS assay to identify small molecule agonists of the progesterone receptor (PR) signaling pathway - cell viability counter screen (AID 1346799; calls by dose curve; further: nearly all actives have a fitted effect of over 45% in size; further: potency means the concentration at half of the fitted maximal effect)
Summary of the method: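 Viability was scored by ATP luminescence (CellTiter-Glo, 30 min, room temperature) in the same wells used for the reporter readout, after 16 hr compound exposure of PR-UAS-bla HEK293T cells.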

[5] = qHTS assay to identify small molecule antagonists of the TGF-beta/Smad signaling pathway - cell viability counter screen (AID 1346824); further: nearly all actives have a fitted effect of over 50% in size
Summary of the method: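 SBE-bla HEK 293T cells, incubated overnight, then compound plus 0.25 ng/mL TGF-beta1 (stock added) for 5 hr at 37 C. Viability was read in the same wells by CellTiter-Glo luminescence after 30 min at room temperature.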

[6] = qHTS assay to identify small molecule agonists of the TGF-beta/Smad signaling pathway - cell viability counter screen (AID 1346829); further: top concentration of the series differs between compounds; nearly all actives have a fitted effect of over 45% in size
Summary of the method: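 Tox21 qHTS format: SBE-bla HEK 293T cells treated with DMSO-dissolved compounds for 5 hr; CellTiter-Glo luminescence after 30 min at room temperature.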

[7] = qHTS assay to identify small molecule agonists of the TGF-beta/Smad signaling pathway (AID 1346859; active means well fitted activation curve with a large enough effect in the signal ratio in the repeat runs, not every such curve was filed as active; the % refers to the signal ratio; further: series mostly up to about 77 µM)
Summary of the method: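 Dual-wavelength fluorescence (460/530 nm emission) quantified beta-lactamase expression under the Smad binding element in HEK 293T cells following 5 hr compound treatment at 37 C.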

[8] = target: Thyrotropin-releasing hormone receptor (Homo sapiens) (UniProt P34981); assay: qHTS assay to identify small molecule antagonists of the thyrotropin-releasing hormone receptor (TRHR) signaling pathway (AID 1346877; active means well fitted inhibition curve with a large enough effect in the repeat runs, not every such curve was filed as active; further: series mostly up to about 51 µM)
Sequence of Thyrotropin-releasing hormone receptor (Homo sapiens) (P34981 whole entry, looked up): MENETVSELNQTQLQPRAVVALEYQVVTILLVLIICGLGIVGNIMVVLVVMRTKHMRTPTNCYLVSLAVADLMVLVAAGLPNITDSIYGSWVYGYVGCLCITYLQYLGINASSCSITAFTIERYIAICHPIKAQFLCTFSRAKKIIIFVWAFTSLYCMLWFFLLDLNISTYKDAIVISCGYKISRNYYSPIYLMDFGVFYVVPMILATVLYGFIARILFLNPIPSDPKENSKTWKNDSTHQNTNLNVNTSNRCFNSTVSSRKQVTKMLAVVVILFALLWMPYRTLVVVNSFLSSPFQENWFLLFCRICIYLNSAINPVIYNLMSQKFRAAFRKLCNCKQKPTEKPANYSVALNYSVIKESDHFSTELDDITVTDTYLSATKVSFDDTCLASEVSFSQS
Summary of the method: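 Screening used HEK293 cells engineered with TRHR, with a brief 5 min room-temperature compound exposure preceding addition of TRH to 1 nM. The read-out was kinetic calcium-dye fluorescence, concentration-response from 15 doses in triplicate.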

[9] = target: Thyrotropin-releasing hormone receptor (Homo sapiens) (UniProt P34981); assay: qHTS assay to identify small molecule agonists of the thyrotropin-releasing hormone receptor (TRHR) signaling pathway (AID 1346891; calls by dose curve;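 further: HEK293 cells expressing TRHR with calcium dye readout; series mostly up to about 58 µM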)
Summary of the method: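 Kinetic fluorescence (3 min, 1 s intervals) reported intracellular calcium after compound transfer onto TRHR-Hek293 cells pre-loaded with dye for 2 h at 37 °C.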

[10] = Human pregnane X receptor (PXR) small molecule agonists, qHTS cell viability counter screen (AID 1346977); further: nearly all actives have a fitted effect of over 50% in size; further: potency means the concentration at half of the fitted maximal effect
Summary of the method: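 HepG2 cells stably carrying the PXR-Luc reporter are cultured with 5% charcoal-stripped FBS and treated with compounds for 24hr. CellTiter-Fluor is added at 23hr and fluorescence is read after 1hr.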

[11] = Caspase-3/7 induction in HepG2 cells by small molecules, qHTS assay (AID 1346978); further: nearly all actives have a fitted effect of over 15% in size; further: potency means the concentration at half of the fitted maximal effect
Summary of the method: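 Wild-type HepG2 cells, 2,000/well, settled 5 hr at 37 C and 5% CO2, then compound-treated for 17 hr; caspase-3/7 activity read by luminescent Caspase-Glo 3/7 after 30 min at room temperature.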

[12] = Caspase-3/7 induction in CHO-K1 cells by small molecules, qHTS cell viability counter screen (AID 1346979); further: nearly all actives have a fitted effect of over 35% in size; further: potency means the concentration at half of the fitted maximal effect
Summary of the method: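 Seeding: 1,500 CHO-K1 cells/well. Rest: 5hr, 37C. Treatment: compounds in DMSO, 16hr. Read: CellTiter-Fluor, 1hr, fluorescence.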

[13] = Caspase-3/7 induction in CHO-K1 cells by small molecules, qHTS assay (AID 1346980); further: nearly all actives have a fitted effect of over 15% in size
Summary of the method: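 Wild-type CHO-K1 cells exposed to compounds for 17hr at 37 C, 5% CO2. Caspase-3/7 activity then measured by Caspase-Glo 3/7 luminescence after 30min at room temperature.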

[14] = Caspase-3/7 induction in HepG2 cells by small molecules, qHTS cell viability counter screen (AID 1346981); further: nearly all actives have a fitted effect of over 30% in size; further: potency means the concentration at half of the fitted maximal effect
Summary of the method: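 Multiplexed with the caspase-3/7 assay: HepG2 cells, 16 hr compound treatment, CellTiter-Fluor viability detection by fluorescence.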

[15] = target: Nuclear receptor subfamily 1 group I member 2 (Homo sapiens) (UniProt O75469); assay: Human pregnane X receptor (PXR) small molecule agonists, qHTS assay (AID 1346982); further: nearly all actives have a fitted effect of over 35% in size; further: potency means the concentration at half of the fitted maximal effect
Sequence of Nuclear receptor subfamily 1 group I member 2 (Homo sapiens) (O75469 whole entry, looked up): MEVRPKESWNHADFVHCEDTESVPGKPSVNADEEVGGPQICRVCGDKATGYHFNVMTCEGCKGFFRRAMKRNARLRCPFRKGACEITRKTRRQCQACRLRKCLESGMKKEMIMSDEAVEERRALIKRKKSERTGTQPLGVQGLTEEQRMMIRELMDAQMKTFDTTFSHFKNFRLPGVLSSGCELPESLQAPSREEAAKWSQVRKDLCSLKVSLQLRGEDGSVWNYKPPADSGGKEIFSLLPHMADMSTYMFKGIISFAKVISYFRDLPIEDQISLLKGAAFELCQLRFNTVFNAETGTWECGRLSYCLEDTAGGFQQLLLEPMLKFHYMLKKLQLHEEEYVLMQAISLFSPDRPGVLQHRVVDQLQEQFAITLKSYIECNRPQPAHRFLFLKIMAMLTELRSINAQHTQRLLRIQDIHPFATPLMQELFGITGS
Summary of the method: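 We seeded PXR-Luc HepG2 cells in assay medium containing 5% charcoal-stripped FBS, added compounds 5 hr later, incubated 24 hr, and read luminescence with ONE-Glo reagent.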

[16] = target: Cytochrome P450 2D6 (Homo sapiens) (UniProt P10635); assay: Cytochrome P450 Family 2 Subfamily D Member 6 (CYP2D6) small molecule antagonists: luciferase reporter qHTS assay (AID 1671196); further: nearly all actives have a fitted effect of over 50% in size; further: potency means the concentration at half of the fitted maximal effect
Sequence of Cytochrome P450 2D6 (Homo sapiens) (P10635 whole entry, looked up): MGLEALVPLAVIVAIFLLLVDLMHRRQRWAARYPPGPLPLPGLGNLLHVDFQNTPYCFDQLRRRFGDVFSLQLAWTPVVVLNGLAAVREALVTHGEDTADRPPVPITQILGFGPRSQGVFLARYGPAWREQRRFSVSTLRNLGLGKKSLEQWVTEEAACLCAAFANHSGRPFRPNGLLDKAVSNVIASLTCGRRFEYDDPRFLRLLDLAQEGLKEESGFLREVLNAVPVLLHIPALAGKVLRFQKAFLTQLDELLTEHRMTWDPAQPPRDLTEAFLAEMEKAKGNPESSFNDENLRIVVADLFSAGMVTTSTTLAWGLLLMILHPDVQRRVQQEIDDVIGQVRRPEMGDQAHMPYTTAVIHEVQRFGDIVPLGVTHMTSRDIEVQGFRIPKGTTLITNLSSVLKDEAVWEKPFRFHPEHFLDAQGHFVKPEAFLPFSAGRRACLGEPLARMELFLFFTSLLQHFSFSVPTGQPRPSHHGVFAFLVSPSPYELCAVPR
Summary of the method: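 Luminescence (RLU), read 20 min after detection reagent, indicated CYP2D6 conversion of proluciferin to luciferin during a 1 h NADPH-dependent reaction at room temperature.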

[17] = target: Progesterone receptor (Homo sapiens) (UniProt P06401); assay: qHTS assay to identify small molecule agonists of the progesterone receptor (PR) signaling pathway (AID 1346784; calls by dose curve; further: nearly all actives have a fitted effect of over 30% in size; further: potency means the concentration at half of the fitted maximal effect)
Summary of the method: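 The screen uses PR-UAS-bla HEK 293T cells in charcoal-stripped serum (2%). Compounds are applied for 16 hr at 37C after a 6 hr pre-incubation, and reporter activity is detected with a FRET beta-lactamase substrate after 2 hr at room temperature.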

[18] = target: Nuclear receptor subfamily 1 group I member 2 (Rattus norvegicus) (UniProt Q9R1A7); assay: Rat pregnane X receptor (rPXR) activation by small molecules, qHTS assay (AID 1346983); settings: rPXR luciferase reporter cells, One-Glo luminescence, 24 h; max activation: active compounds read high; further: nearly all actives have a fitted effect of over 20% in size; further: potency means the concentration at half of the fitted maximal effect
Sequence of Nuclear receptor subfamily 1 group I member 2 (Rattus norvegicus) (Q9R1A7 whole entry, looked up): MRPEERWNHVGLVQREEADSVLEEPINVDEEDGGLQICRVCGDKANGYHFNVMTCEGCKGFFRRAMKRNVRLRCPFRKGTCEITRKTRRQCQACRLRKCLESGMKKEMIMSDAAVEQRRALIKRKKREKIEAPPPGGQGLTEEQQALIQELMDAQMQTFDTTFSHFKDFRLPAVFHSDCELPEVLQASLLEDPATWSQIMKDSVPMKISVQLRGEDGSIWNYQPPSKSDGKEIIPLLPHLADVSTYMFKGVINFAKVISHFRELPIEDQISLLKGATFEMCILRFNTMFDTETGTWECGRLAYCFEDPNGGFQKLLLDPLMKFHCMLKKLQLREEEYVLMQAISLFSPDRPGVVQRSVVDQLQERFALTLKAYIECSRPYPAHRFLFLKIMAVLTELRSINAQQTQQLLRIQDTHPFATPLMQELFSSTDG
Summary of the method: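 Cell-based rPXR activation assay: rPXR cells, 2,000 per well, rested 5hr at 37 C, then exposed to compounds in DMSO for 24 hr at 37 C. Luciferase activity read by One-Glo luminescence after 30 min at room temperature.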

[19] = target: Nuclear receptor subfamily 1 group I member 2 (Homo sapiens) (UniProt O75469); assay: CYP3A4 induction through human pregnane X receptor (PXR) by small molecules, qHTS assay (AID 1346984); further: nearly all actives have a fitted effect of over 40% in size; further: potency means the concentration at half of the fitted maximal effect
Summary of the method: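 qHTS, concentration-response format: HepG2 DPX-2 line, PXR/CYP3A4-luc. Exposure 24 h, 37C. Substrate Luciferin-IPA 3uM final, 3 h. Detection One-Glo, 30 min RT.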

[20] = target: Nuclear receptor subfamily 1 group I member 2 (Homo sapiens) (UniProt O75469); assay: Human pregnane X receptor (PXR) activation by small molecules, qHTS assay (AID 1346985); further: nearly all actives have a fitted effect of over 40% in size
Summary of the method: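 DPX-2 cells (HepG2 co-transfected with a PXR response element and a CYP3A4-promoter luciferase construct) were seeded at 2,000 per well, rested 5 hr at 37C, then exposed to DMSO-dissolved compounds for 24 hr. Activation was read as luciferase luminescence.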
On the % scale 0 is the no-effect control and ±100 the full control effect.

CCOC(=O)OCC
inactive: Potency [1] | Potency [2] | Potency [3] | Potency [4] | outcome [5] | outcome [6] | outcome [7] | outcome [8] | Potency [9] | Potency [10] | Potency [11] | Potency [12] | outcome [13] | Potency [14] | Potency [15]
active: Potency [16] 23.3 µM

OCCSc1ccccc1
inactive: Potency [1] | Potency [17] | outcome [5] | outcome [6] | outcome [7] | Potency [10] | Potency [11] | Potency [12] | outcome [13] | Potency [14] | Potency [16]

CC1(C)O[C@@H]2C[C@H]3[C@@H]4CCC5=CC(=O)C=C[C@]5(C)[C@H]4[C@@H](O)C[C@]3(C)[C@]2(C(=O)CO)O1
active: Potency [17] 0.133 µM | Potency [18] 8.91 µM | Potency [19] 1.58 µM | Potency [16] 38.9 µM
inactive: Potency [1] | Potency [3] | outcome [5] | outcome [6] | outcome [8] | Potency [9] | Potency [10] | Potency [11] | Potency [12] | outcome [13] | Potency [14]

C[C@]12CCC(=O)C=C1C=C[C@@H]1[C@@H]2CC[C@@]2(C)[C@H]1CC[C@@]21CCC(=O)O1
inactive: Potency [1] | outcome [5] | outcome [6] | outcome [8] | Potency [9] | Potency [10] | Potency [11] | outcome [13] | Potency [15] | max activation [18] 4.49% | Potency [19] | Potency [20] | Potency [16]
active: Potency [17] 1.68 µM

CNC(=S)NC
active: Potency [4] 7.7 µM
inactive: Potency [1] | Potency [17] | outcome [5] | outcome [6] | outcome [7] | outcome [8] | Potency [9] | Potency [10] | outcome [13] | Potency [14] | Potency [15]

CO[Si](C)(OC)OC
inactive: Potency [1] | Potency [2] | Potency [3] | Potency [4] | outcome [5] | outcome [6] | outcome [7] | outcome [8] | Potency [10] | Potency [11] | Potency [12] | outcome [13] | Potency [14] | Potency [15] | Potency [16]

CCNC(=O)N1CCN(CCCC(c2ccc(F)cc2)c2ccc(F)cc2)CC1
active: Potency [1] 23.7 µM | Potency [10] 13.3 µM | Potency [12] 26.6 µM | Potency [14] 29.8 µM | Potency [15] 26.6 µM
inactive: Potency [17] | Potency [3] | outcome [5] | outcome [6] | outcome [8] | Potency [9] | Potency [11] | outcome [13] | max activation [18] -17% | Potency [19] | Potency [20]

CC1(C)C2=CCCC(C)(C)[C@]23CC[C@H]1C3
active: Potency [15] 54.5 µM
inactive: Potency [1] | Potency [2] | outcome [5] | outcome [6] | outcome [7] | outcome [8] | Potency [10] | Potency [11] | Potency [12] | outcome [13] | Potency [14] | Potency [16]

CC1=NN(c2ccc(C(=O)O)cc2)C(=O)C1
inactive: Potency [1] | Potency [2] | Potency [3] | Potency [4] | outcome [5] | outcome [7] | outcome [8] | Potency [10] | Potency [11] | Potency [12] | outcome [13] | Potency [14] | Potency [15]

CCn1cc(C(=O)O)c(=O)c2cc(F)c(N3CCNCC3)nc21
inactive: Potency [1] | Potency [2] | Potency [3] | Potency [4] | outcome [5] | outcome [6] | Potency [10] | Potency [12] | outcome [13] | Potency [15] | max activation [18] -1.42% | Potency [19] | Potency [20] | Potency [16]

O=C(N[C@@H](c1ccccc1)[C@@H]1CCCCN1)c1cccc(C(F)(F)F)c1Cl
active: Potency [2] 34.4 µM | Potency [10] 54.5 µM | Potency [11] 54.5 µM | Potency [14] 61.1 µM | Potency [16] 1.26 µM
inactive: Potency [1] | outcome [5] | outcome [6] | outcome [7] | outcome [8] | Potency [9] | outcome [13]

O=C(N/N=C/c1ccc([N+](=O)[O-])o1)c1ccc(O)cc1
active: Potency [1] 29.8 µM | Potency [10] 10.6 µM | Potency [12] 23.7 µM | Potency [14] 29.8 µM
inactive: Potency [3] | outcome [5] | outcome [6] | outcome [7] | Potency [9] | outcome [13] | max activation [18] -12.4% | Potency [19] | Potency [20]

Cc1cc(O)c2c(O)c3c(O)cccc3cc2c1
inactive: Potency [1] | Potency [2] | Potency [3] | outcome [5] | outcome [6] | outcome [7] | outcome [8] | Potency [9] | Potency [10] | Potency [11] | outcome [13] | Potency [14] | Potency [16]
active: Potency [15] 11.9 µM

CC(C)=CC=O
inactive: Potency [1] | Potency [3] | Potency [4] | outcome [5] | outcome [6] | outcome [7] | outcome [8] | Potency [10] | Potency [11] | Potency [12] | outcome [13] | Potency [14] | Potency [16]

O=C(C(=O)c1ccccc1)c1ccccc1
active: Potency [16] 31.6 µM
inactive: Potency [1] | Potency [2] | Potency [3] | Potency [4] | outcome [5] | outcome [7] | Potency [9] | Potency [10] | Potency [12] | outcome [13] | Potency [15]

O=C(NCCCN1CCOCC1)c1ccc(Cl)cc1
inactive: Potency [1] | Potency [2] | Potency [3] | Potency [4] | outcome [5] | outcome [6] | outcome [7] | Potency [10] | Potency [11] | outcome [13] | Potency [14] | Potency [15] | max activation [18] 4.03% | Potency [19] | Potency [20]
active: Potency [16] 2.45 µM
